In paper PMC4552634, “A New Set of Chemical Starting Points with Plasmodium falciparum Transmission-Blocking Potential for Antimalarial Drug Discovery” (PLoS ONE, 2015):
About 3,200 (25%) of roughly 13,000 compounds showed an effect of 50% or more. Some of the results follow.

system: P. falciparum stage V gametocytes; design: BacTiter-Glo ATP luminescence viability of purified stage V gametocytes in 384-well plates, per cent inhibition versus DMSO; details: 48 h, 5 µM; inhibitor

SMILES | % Inhibition [%]
Cc1nc(NCc2ccccc2)cc(NCC(O)c2ccc(O)cc2)n1 (centres unmarked) [TCMDC-135163] | 19.67
Cc1cccc2[nH]c(-c3ccc(-c4ccc(NC(=O)Nc5ccsc5)cc4)cc3)nc12 [TCMDC-133215] | -35.23
COc1ccc2nccc(N3CCC(O)(CCNCc4ccc5c(n4)NC(=O)CS5)CC3)c2n1 [TCMDC-134553] | -13.65
O=C(Nc1cccc(Cl)c1)N[C@H]1CCN(Cc2ccc(OCCCN3CCCCC3)cc2)C1 [TCMDC-141788] | 103.5
CCOc1cc(NCCCNc2ncc([N+](=O)[O-])cc2C)nc2ccccc12 [TCMDC-139265] | -18.92
COc1ccccc1N1CCN(C(C(=O)NCc2cccc(F)c2)c2ccc(C)cc2)CC1 (centres unmarked) [TCMDC-135502] | 14.65
COc1cc(C2CCN(CCCCNC(=O)c3ccc(NC(=O)c4ccc(Cl)c(Cl)c4)cc3)CC2)ccc1OC(C)C [TCMDC-138286] | 111.4
Cc1ccc2nc(Cl)c3cc(C(=O)NCCCN4CCCC4)sc3c2c1 [TCMDC-125000] | 29.06
CN(C(=O)NCCc1ccccc1)C1CCN(CCCCCNC(=O)/C=C/c2ccc(Cl)c(Cl)c2)CC1 [TCMDC-139523] | -13.13
Cc1cccc2[nH]c(-c3ccc(-c4cccc(NC(=O)C(C)CN(C)C)c4)cc3)nc12 (centres unmarked) [TCMDC-137103] | -53.92
COC(=O)/C=C/c1ccc(CC(C)NCC(O)c2cccc(Cl)c2)cc1 (centres unmarked) [TCMDC-131433] | -3.295
N#Cc1cccc(C(=O)NC2CCN(CCCCCNC(=O)/C=C/c3ccc(Cl)c(Cl)c3)CC2)c1 [TCMDC-135841] | 88.37
CC(=O)CC(=O)N1CCN(c2ccccc2)CC1 [TCMDC-125502] | -5.255
Cc1nc(/N=C(\N)NC(=O)NC2CCCCC2)nc2ccccc12 [TCMDC-123808] | 133.5
O=C(c1cccs1)N1CCN(c2ccc([N+](=O)[O-])c(NC3CC3)c2)CC1 [TCMDC-123877] | 88.85
CC(C)(C)CNc1noc(-c2sccc2Br)n1 [TCMDC-134187] | -20.57
CC(C)(C)NCCN(Cc1ccc(-c2ccc(C(F)(F)F)cc2)cc1)C(=O)Cn1c(CCc2cccc(F)c2F)nc(=O)c2ccccc21 [TCMDC-141080] | 105.1
CCc1cn2c3c(cc(C(=O)N[C@@H](Cc4ccccc4)[C@H](O)CNC(C)C)cc13)N(C)S(=O)(=O)C2 [TCMDC-135401] | -18.09
Cc1ccccc1CNc1ccc2nc(N)nc(N)c2c1 [TCMDC-135439] | 74.86
NC(=NCCc1ccc(Cl)c(Cl)c1)c1ccc2ccccc2c1 [TCMDC-137525] | 0.5254
Cn1nc(-c2ccc(NC(=O)Nc3cc(C(F)(F)F)ccc3F)cc2)c2cnc(NCCc3cnc[nH]3)nc21 [TCMDC-141621] | 12.4
O=C(Nc1cccc(-c2ccc(-c3nc4cc(C(F)(F)F)ccc4[nH]3)s2)c1)c1cccnc1 [TCMDC-136922] | 0.1958
COc1ccc2ncc(C#N)c(CCN3CCC(NCc4cnc5c(c4)OCCO5)CC3)c2n1 [TCMDC-135230] | 35.06

SMILES | % Inhibition [%]
O=C(/C=C/c1ccc(-c2nc3ccc(Cl)cc3[nH]2)cc1)NCc1cccc(F)c1 [TCMDC-140444] | -5.382
CCN(CC)CCN(Cc1ccc(-c2ccc(C(F)(F)F)cc2)cc1)C(=O)Cn1c(CCc2cccc(F)c2F)cc(=O)c(C)c1C [TCMDC-141148] | 40.01
COc1ccc(-c2ccc(NC(=O)c3cccc(Cl)c3)cc2)cc1CN1CCC(O)CC1 [TCMDC-133334] | 46.17
Cc1ccc(O)cc1Nc1ccnc2ccc(-c3csc(CNCCN4CCOCC4)n3)cc12 [TCMDC-138419] | 24.32
Nc1ncc(-c2cn[nH]c2)cc1-c1nc2ncc(Cl)cc2[nH]1 [TCMDC-133562] | -10.74
CN1CCCN(Cc2ccc(-c3ccc(NC(=O)c4ccc(Cl)cc4)cc3)cc2)CC1 [TCMDC-132585] | -0.9433
CC(C)(C)OC(=O)NCc1ccc(Nc2nnc(-c3cccc(OCC(=O)NCc4cc(C(F)(F)F)cc(C(F)(F)F)c4)c3)o2)cc1 [TCMDC-134993] | 101.9
CCCn1c(SCC(=O)Nc2cc(Cl)ccc2Cl)n[nH]c1=O [TCMDC-123548] | -15.86
CCNc1cc(C(=O)N[C@@H](Cc2ccccc2)[C@H](O)CNCCC(C)c2ccccc2)cc(N2CCCC2=O)c1 (some centres unmarked) [TCMDC-141683] | 6.791
Cc1cccc(Nc2nc(C)cc(N3CCCN(CC4CCCCC4)CC3)n2)c1 [TCMDC-137025] | -12.77
NC(CC1CC(=O)N1CC(=O)O)C(=O)O (centres unmarked) [TCMDC-139050] | 9.979
CCCCCN=C(N)c1ccc(OCCCCCOc2ccc(C(N)=NCCCCC)cc2)cc1 [TCMDC-137620] | 63.24
CCOc1ccc(CN(CCc2ccc3c(c2)OCO3)Cc2cc(OC)ccc2O)cc1 [TCMDC-125607] | 58.7
CC(=O)Nc1cccc(NC(=O)CSc2ccc(-c3nc4ccccc4[nH]3)cn2)c1 [TCMDC-123529] | 49.75
O=C(CCc1c[nH]cn1)Nc1cccc(-c2ccc(-c3nc4cc(F)ccc4[nH]3)s2)c1 [TCMDC-132160] | 19.34
Oc1ccc(CCCNc2nc(NCc3ccccc3-c3ccccc3)nc(N3CCNCC3)n2)cc1 [TCMDC-133391] | 23.94
COc1ccc(C2SCC(=O)N2CCc2ccc(OC)c(OC)c2)cc1 (centres unmarked) [TCMDC-125738] | 0.3725
Cc1nc(N)nc(N)c1-c1ccc(Br)c([N+](=O)[O-])c1 [TCMDC-138071] | 1.652
NC12CC3CC(CC(C3)C1)C2 [TCMDC-125869] | 6.577
N#Cc1ccc(N(CCOc2ccc(Cl)cc2)Cc2ccccc2C(F)(F)F)cc1C(F)(F)F [TCMDC-132794] | -24.46
Oc1ccc(CNCC2CCN(CC3CCCCC3)CC2)cc1 [TCMDC-141676] | -27.61
CC(C)CN1C(=O)c2ccc(C(=O)Nc3nccs3)cc2C1=O [TCMDC-125773] | -2.752
O=C(/C=C/c1ccc(Cl)c(Cl)c1)NCC1CCC(CN2CCC(c3c[nH]c4ccccc34)CC2)CC1 (stereo not drawn) [TCMDC-139484] | 1.039

SMILES | % Inhibition [%]
CCC(Cc1cnc2nc(N)nc(N)c2n1)c1ccc(C(=O)O)cc1 (centres unmarked) [TCMDC-137331] | 24.52
Cc1cc(NC(=O)Nc2ccc(C(C)(C)C)cc2)c2ccccc2n1 [TCMDC-139981] | 63.23
CN/C(=C\[N+](=O)[O-])NCCSCc1cc(C)c(CN(C)C)s1 [TCMDC-131256] | 8.916
NC1=NC(c2ccccc2)N(c2ccc(Cl)c(Cl)c2)C(N)=N1 (centres unmarked) [TCMDC-136305] | 1.025
Cc1[nH]c(C)c(-c2ccc(/C=C/c3ccccn3)cc2)c(=O)c1Cl [TCMDC-135787] | 58.19
O=C(Nc1cccc(CN2CCCN(Cc3ccc(O)cc3)CC2)c1)c1cccc(Cl)c1 [TCMDC-141817] | -7.519
O=C(c1cccs1)N(Cc1cccc(-c2ccc(CNC3CCCC3)cc2)c1)C1CCN(Cc2ccccc2)CC1 [TCMDC-140567] | 107
O=C(Nc1ccc(Cn2ncc(N3CCCNCC3)c(Cl)c2=O)cc1)Nc1cc(C(F)(F)F)cc(C(F)(F)F)c1 [TCMDC-133327] | -39.39
CC(CO)(CO)NCc1cc2ccc3ccsc3c2c2ccccc12 [TCMDC-137753] | 1.403
O=C(Nc1cccc(-c2ccc(CN3CCCC3)cc2)c1)c1ccc(F)cc1 [TCMDC-132636] | -0.2818
O=C(NC1CC1)c1ccc(N2CCC(COc3cccc(F)c3)CC2)nc1 [TCMDC-134029] | 11.49
CCOc1ccc2nc(C)cc(NN=Cc3ccccc3Cl)c2c1 [TCMDC-142090] | 95.12
FC(F)(F)c1ccc2nc(-c3ccc(-c4cccc(CN5CCN(CCN6CCOCC6)CC5)c4)cc3)[nH]c2c1 [TCMDC-133943] | -11.41
Cc1cc(Nc2ccccc2)nc(Nc2ccccc2)n1 [TCMDC-124214] | 11.37
Cc1cc(NC(=O)c2ccco2)ccc1OC1CCN(Cc2ccc(F)cc2)C1 (stereo not drawn) [TCMDC-133760] | 22.57
O=C(NCCCCN1CCC(c2ccc3c(c2OCCN2CCCC2)CCCC3)CC1)c1ccc(-c2ccc(C(F)(F)F)cc2)cc1 [TCMDC-138768] | 107.4
O=C(Nc1nccs1)c1sc2ccccc2c1O [TCMDC-124521] | -6.294
Oc1ccccc1-c1nc2cccnc2n1CCc1cccc(C(F)(F)F)c1 [TCMDC-135091] | 14.7
CCOc1cc(Cc2cnc(N)nc2N)cc(OCC)c1OCC [TCMDC-137696] | -8.766
N#Cc1ccc(CN2CCC(Oc3ccc(NC(=O)c4cccs4)cc3Cl)C2)cc1 (centres unmarked) [TCMDC-133962] | 5.438
N#Cc1ccc2c(c1)CCN(CCC1CCC(NC(=O)c3ccc(-c4ccccc4)s3)CC1)CC2 (centres unmarked) [TCMDC-139837] | -13.04
O=C(Nc1ccc(Oc2ccccc2)cc1)N(Cc1ccc(-c2ccc(CN3CCNCC3)cc2)cc1)C1CCN(Cc2ccccc2)CC1 [TCMDC-139653] | 106.3
